Compounds with a hit are over-represented: about 3.1% of the library has one in this group of screens.
S16 viability: Cell viability qHTS assay in S16 Pmp22-F2sN cells. S16 Pmp22-F2sN Schwann cells viability, CellTiter-Glo, 24 h. 43,000 tested, 0.48% active. Potency, µM (highest dose often 57.5 µM), most hits filed as cytotoxic; further: nearly all actives have a fitted effect of over 65% in size
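S16 Schwann cells carrying the Pmp22-F2sN reporter, seeded in 1536-well format, were exposed to library compounds for 24 h at 37C. Viability was read as CellTiter-Glo luminescence after 15 min at room temperature.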
mTORC1 inh: Acumen qHTS Assay for Inhibitors of the mTORC1 Signaling Pathway in MEF (Tsc2-/-, p53-/-) Cells: Sytravon; Tsc2-/- p53-/- MEF, phospho-rpS6 immunofluorescence/PI, 24 h; Potency, µM (highest dose often 38.3 µM), usual class: inhibitors; 44,000 tested, 0.78% active; AID 493208, 2011; further: nearly all actives have a fitted effect of over 50% in size
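Cell-based qHTS: Tsc2-/- p53-/- MEF, 24 h cpd, 37 °C; fix/perm, anti-phospho-S6 Alexa-488 + PI; Acumen 488 nm scan; pS6/PI ratio, % positive cells; rapamycin 7.5 nM = inhibition ref; PI count = viability.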
SKOV3 invasion: Primary qHTS assay for Inhibitors of ovarian cancer metastasis using an organotypic tumor microenvironment (TME) model; SKOV3ip1-GFP adhesion/invasion on 3D omental model, fluorescence; Potency, µM (doses to about 45.8 µM), most hits filed as inhibitors; 46,000 tested, 0.1% active; further: nearly all actives have a fitted effect of over 65% in size
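qHTS, 4-pt dose (0.36-46 umol/L); SKOV3ip1-GFP, 1,200 cells/well, no FBS; primary omental fibroblast/mesothelial co-culture 48 h pre-grown; 2 h RT + 16 h 37 C; PBS wash, 4% PFA; GFP count 488/509 nm.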
p53null 32C tox: qHTS Screen for Compounds that Selectively Target Cancer Cells with p53 Mutations: Cytotoxicity of p53 Null Cells at the Permissive Temperature; H1299-neo p53 null cells, ATP luminescence, 24 h, 32C; Potency, µM (top dose mostly 46.1 µM), most hits filed as cytotoxic; 55,000 tested, 0.62% active; further: nearly all actives have a fitted effect of over 55% in size
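Cytotoxicity: H1299-neo (no p53), 32C, 24 h treatment. Concentrations up to 46 uM. Readout cellular ATP, luminescence. Normalization to DMSO basal and tamoxifen 100 uM maximal kill.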
p53null 39C tox: qHTS Screen for Compounds that Selectively Target Cancer Cells with p53 Mutations: Cytotoxicity of p53 Null Cells at the Nonpermissive Temperature | H1299 p53-null (neo) cells, 39C, ATPlite viability, 24 h | 55,000 tested, 0.97% active | Potency, µM (highest dose often 46.1 µM), most hits filed as cytotoxic; further: nearly all actives have a fitted effect of over 50% in size
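Cells seeded at 600/well, 37C overnight. Compound added (up to 46 uM), plates shifted to 39C for 24 hr. ATPlite added, luminescence read after 20 min at room temperature.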
PMP22 txn: Cell-based coincidence reporter assay to measure PMP22 gene transcription in S16 Pmp22-F2sN cells - Primary screen; S16 Pmp22-F2sN Schwann cells (luciferase reporters placed in the Pmp22 gene), FLuc/NLuc coincidence luminescence, 24 h; Potency, µM (doses to about 57.5 µM), actives largely listed as inhibitors; 43,000 tested, 2% active; AID 1508649, 2021; active means clear falling dose curves in both reporters; inconclusive means both reporters move, but less clearly or upward; inactive means either reporter flat; the % is the NLuc reporter signal
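qHTS, 1536-well. Cells seeded, compounds added by pin tool, 24 h 37C. Nano-Glo reagent 1 (lysis/FLuc), 10 min RT, read; Stop&Glo, 10 min RT, read NLuc.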
NLuc sat counter: Biochemical NLuc saturation counterscreen for small molecule modulators of PMP22 gene expression - Nano-Glo assay. shares compounds with PMP22 txn. Secreted NLuc enzyme (filtered S16 cell medium), Nano-Glo luminescence. Potency, µM (series often up to 57.5 µM), most hits filed as inhibitors. 690 tested, 4% active. AID 1508638, 2021
NLuc Km ctr: Biochemical coelenterazine-based NLuc counterscreen for small molecule modulators of PMP22 gene expression - Km assay; shares compounds with PMP22 txn; secreted NLuc enzyme, coelenterazine luminescence, Km conditions; Potency, µM (series often up to 57.5 µM), hits mostly inhibitors; 690 tested, 5% active
FLuc ctr PMP22: Biochemical FLuc counterscreen for small molecule modulators of PMP22 gene expression; Potency, µM (series often up to 57.5 µM), most hits filed as inhibitors; AID 1508640, 2021; shares compounds with PMP22 txn; 690 tested, under 10 active; purified P. pyralis FLuc, luminescence, 10 min
Target sequence (P08659 whole entry, looked up): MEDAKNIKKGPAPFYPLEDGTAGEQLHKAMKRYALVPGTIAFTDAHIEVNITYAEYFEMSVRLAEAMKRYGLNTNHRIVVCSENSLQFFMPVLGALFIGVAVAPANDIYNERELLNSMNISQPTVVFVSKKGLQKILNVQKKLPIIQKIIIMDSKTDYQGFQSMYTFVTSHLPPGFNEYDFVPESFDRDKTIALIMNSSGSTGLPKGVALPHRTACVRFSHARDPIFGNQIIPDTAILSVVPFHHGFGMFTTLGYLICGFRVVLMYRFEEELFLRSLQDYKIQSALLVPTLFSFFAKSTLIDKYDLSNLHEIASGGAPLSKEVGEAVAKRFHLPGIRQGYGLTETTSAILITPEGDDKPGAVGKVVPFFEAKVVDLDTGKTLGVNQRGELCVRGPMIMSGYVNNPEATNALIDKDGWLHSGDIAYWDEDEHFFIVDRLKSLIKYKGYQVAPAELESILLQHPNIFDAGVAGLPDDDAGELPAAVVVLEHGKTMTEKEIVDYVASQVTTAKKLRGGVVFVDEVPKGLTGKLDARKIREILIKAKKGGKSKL
S16 F2sN tox cnf: Cell viability qHTS assay in S16 Pmp22-F2sN cells - Confirmatory screen. shares compounds with PMP22 txn. S16 Schwann cells viability, CellTiter-Glo ATP luminescence, 24 h. Potency, µM (doses to about 57.5 µM), actives largely listed as cytotoxic. 690 tested, 7% active
PMP22 txn cnf: Cell-based coincidence reporter assay to measure PMP22 gene transcription in S16 Pmp22-F2sN cells - Confirmatory screen | shares compounds with PMP22 txn | S16 Schwann cells Pmp22-F2sN, dual luciferase, 24 h | Potency, µM (doses to about 57.5 µM), hits mostly inhibitors | 690 tested, 22% active | AID 1508646, 2021; active means clear falling dose curves in both reporters; inconclusive means both reporters move, but less clearly or upward; inactive means either reporter flat; the % is the FLuc reporter signal
PMP22 prot conf: Cell-based HiBiT reporter assay to measure PMP22 protein expression in S16 Pmp22-HiBiT cells - Confirmatory screen; 95 tested, under 10 active; S16 Schwann cells Pmp22-HiBiT, luminescence, 48 h; shares compounds with PMP22 txn; Potency, µM (highest dose often 27.9 µM), most hits filed as inhibitors
Hits are given with their value; n = inactive; u = inconclusive; x = no result shown. Unless noted, the call rests on the fitted dose curve; in most records, active means well fitted curve in the direction sought with a large enough effect; inconclusive means small, poorly fitted or top-dose-only effect, or another doubt; inactive means no such curve, though single readings can be large; an effect the other way counts as inactive or inconclusive.

SMILES | S16 viability | mTORC1 inh | SKOV3 invasion | p53null 32C tox | p53null 39C tox | PMP22 txn | NLuc sat counter | NLuc Km ctr | FLuc ctr PMP22 | S16 F2sN tox cnf | PMP22 txn cnf | others
CCN(C(=O)c1cc2c(s1)-c1ccccc1OC2)c1cccc(C(F)(F)F)c1 | n | n | n | n | n | 20µM | u | n | n | u | n
CC1CCN(C(=O)CCS(=O)(=O)c2cc3c(cc2Cl)NC(=O)CO3)CC1 | n | n | n | n | n | n | n | n | n | n | n
Cc1cc(C)c(Nc2ncnc3c2cnn3C)c(C)c1 | u | u | n | n | n | u | n | n | n | n | n
CCCN(CCC)C(=O)CSc1c2c(nc3ccc(Cl)cc13)CCCC2 | n | n | n | n | u | u | x | x | x | x | x
COC(=O)c1ccccc1NC(=O)CCS(=O)(=O)c1nc(-c2ccc3c(c2)OCO3)cc(C(F)(F)F)n1 | n | n | n | n | u | 14.1µM | n | n | n | n | 19.3µM
O=C(O)c1ccccc1C(=O)Nc1ccc(-c2ccccc2)cc1 | x | x | n | x | x | x | x | x | x | x | x
COc1ccc(-c2nc3c(C#N)c[nH]n3c2NC2CCCC2)cc1 | 22µM | n | n | n | n | 15µM | u | u | n | n | u
O=C(Cn1c(-c2cccs2)cc2cc(F)ccc21)NCCCN1CCN(c2ccccc2F)CC1 | u | u | n | n | n | u | x | x | x | x | x | PMP22 prot conf=u
Cc1ccc(C)c(N2CCN(CCCNC(=O)c3ccc4nc(C(C)C)oc4c3)CC2)c1 | u | n | n | n | n | 11.2µM | u | u | n | u | u
CSc1nc2sc3c(c2c(=O)n1-c1ccc(C)cc1)CCCC3 | n | n | n | n | n | 14.1µM | 4.85µM | u | n | n | u
Cc1ccc2c(c1)C(=O)C(=O)N2Cc1ccc(OCCC(C)C)cc1 | n | n | u | n | u | 4.59µM | n | n | n | n | 11.5µM
CC(O)C1C(=O)N2C(C(=O)O)=C(SC3CNC(C(=O)N(C)C)C3)C(C)C12 (stereo unspecified) | x | x | n | x | x | x | x | x | x | x | x
CC(O)(C#Cc1ccc2c(c1)N(c1nc(N)ncc1Cl)CC2)c1nccs1 (stereo unspecified) | x | x | n | x | x | x | x | x | x | x | x
COc1ccc(Nc2cc(C)nc3c(C)c(C)ccc23)cc1 | n | u | n | n | n | 14µM | n | n | n | n | n
Cc1ccc(CNC(=O)c2ccc(Cn3c(=O)c4ccccc4n(CC(=O)Nc4ccc(C)cc4C)c3=O)cc2)cc1 | n | n | n | n | u | 14µM | n | n | n | u | u

Assay outcomes as filed in PubChem BioAssay.
